From PubChem
D1 PAM – Potentiators of Human D1 Dopamine Receptor: qHTS. potentiation, % at 10 µM. AID 504651, 2011. D(1A) dopamine receptor (Homo sapiens), P21728. HEK293 TREx D1 cells, calcium flux, dopamine EC20 potentiation. 0.036% of 360,000 active; in the data active means potentiation above about 30%
Target sequence (P21728 whole entry, looked up): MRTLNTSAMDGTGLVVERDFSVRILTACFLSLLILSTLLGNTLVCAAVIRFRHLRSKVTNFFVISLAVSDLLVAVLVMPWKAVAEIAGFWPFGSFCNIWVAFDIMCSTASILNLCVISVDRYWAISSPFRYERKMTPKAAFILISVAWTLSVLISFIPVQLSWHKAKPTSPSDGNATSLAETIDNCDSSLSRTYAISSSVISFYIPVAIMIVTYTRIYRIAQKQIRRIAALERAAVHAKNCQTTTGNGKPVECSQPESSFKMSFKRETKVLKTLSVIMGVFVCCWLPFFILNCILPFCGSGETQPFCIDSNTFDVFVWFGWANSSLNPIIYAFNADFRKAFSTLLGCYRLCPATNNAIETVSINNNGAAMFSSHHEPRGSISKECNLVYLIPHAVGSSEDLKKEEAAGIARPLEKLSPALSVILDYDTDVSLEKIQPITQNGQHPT
DRD3 antagonist – qHTS of D3 Dopamine Receptor Antagonist: qHTS | max response, negative = inhibition, % | AID 652054, 2013 | D(3) dopamine receptor (Homo sapiens), P35462 | 2.5% of 360,000 active | D3R cells, DiscoveRx beta-arrestin luminescence, antagonist mode; active compounds read low; in the data active means max response below about -50%
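Cells plated overnight at 1500 cells/well, then exposed to library compounds with dopamine controls for 90 minutes at 37 degrees C. DiscoveRx reagent added for 30–60 minutes at room temperature; luminescence read, quantitative HTS format.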
D1 antagonist – Antagonist of Human D 1 Dopamine Receptor: qHTS; AID 504652, 2011; 3.2% of 360,000 active; activity change, negative = inhibition, % at 10 µM; HEK293 TREx D1 cells, calcium flux, dopamine EC80; active compounds read low; in the data active means activity change below about -30%
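Tetracycline-induced HEK293 Trex D1 cells, force-coupled to calcium, dye-loaded; compounds added and read 180 s, then EC80 dopamine added and calcium flux tracked kinetically another 180 s.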
D1 ag – Allosteric Agonists of the Human D1 Dopamine Receptor: qHTS. D(1A) dopamine receptor (Homo sapiens), P21728. HEK293 T-REx D1 cells, calcium flux, agonist mode. activation, % at 2 µM. 1% of 360,000 active. AID 504660, 2011; in the data active means activation above about 30%
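Agonism was scored from calcium flux recorded over 180 s (1 read/s) after pintool compound addition, following a 10-cycle baseline. Cells were inducible force-coupled HEK293 TREx D1, plated overnight at 30 C and loaded with no-wash calcium dye.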
D3 ag – qHTS of D3 Dopamine Receptor Agonist: qHTS. D3R DiscoveRx beta-arrestin cells, luminescence, 90 min. max activation, %. 0.58% of 410,000 active. AID 652048, 2013; in the data active means max activation above about 30%
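Cells at 1500/well, incubated overnight, then treated with pinned compounds (dopamine as control) for 90 min at 37 degrees C. DiscoveRx reagent added for 30 - 60 minutes at room temperature; luminescence read.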
Numbers stand for hits. Compounds with a hit are over-represented: about 6% of the library has one in this group of screens.

Results for O=C(CCS(=O)(=O)c1cccs1)Nc1ccc(C(=O)Nc2ccccc2F)cc1 ?
D1 PAM: inactive; D1 antagonist: inactive; D1 ag: inactive; D3 ag: inactive

Results for N#C/C(=C/c1ccncc1)c1nc2ccccc2c(=O)[nH]1 ?
D1 PAM: inactive; DRD3 antagonist: inactive; D1 antagonist: inactive; D1 ag: inactive; D3 ag: inactive

Results for CCOC(=O)c1c(C)[nH]c(CCC(=O)NCc2ccccc2C)c1C ?
D1 PAM: inactive; D1 antagonist: inactive; D1 ag: inactive; D3 ag: inactive

What do the screens show for `N#CC1=C(N)OC2=C(C(=O)CCC2)C1c1ccc(OC(=O)N2CCOCC2)cc1` (configuration not stated)?
D1 PAM: inactive; DRD3 antagonist: -80; D1 antagonist: inactive; D1 ag: inactive; D3 ag: inactive

How did CSc1nnc(NC(=O)c2nc(S(=O)(=O)Cc3ccccc3F)ncc2Cl)s1 do in these assays?
D1 PAM: inactive; DRD3 antagonist: inactive; D1 antagonist: inactive; D1 ag: inactive; D3 ag: inactive

What do the screens show for `CC(=O)N1CCN(Cc2nc3scc(-c4ccccc4)c3c(=O)[nH]2)CC1`?
D1 PAM: inactive; DRD3 antagonist: inactive; D1 antagonist: inactive; D1 ag: inactive; D3 ag: inactive

Results for CCOc1ccc(C(=O)NC(Cc2ccccc2)C(=O)OC)cc1 (configuration not stated) ?
D1 PAM: inactive; DRD3 antagonist: inactive; D1 antagonist: -32; D1 ag: inactive; D3 ag: inactive

Results for COc1cccc2sc3ccc(C#Cc4ccc(N)cc4)cc3c(=O)c12 ?
D1 PAM: inactive; DRD3 antagonist: inactive; D1 antagonist: inactive; D1 ag: inactive; D3 ag: inactive

What do the screens show for `CCC(C)c1ccc(S(=O)(=O)Nc2cccnc2)cc1` (configuration not stated)?
D1 PAM: inactive; DRD3 antagonist: inactive; D1 antagonist: -51; D1 ag: inactive; D3 ag: inactive

Results for CCCOc1ccc(NC(=O)CC2C(=O)N(c3cccc(C)c3)C(=O)N2CCc2ccncc2)cc1 (configuration not stated) ?
D1 PAM: inactive; D1 antagonist: inactive; D1 ag: inactive; D3 ag: inactive

How did Cc1ccc(CNC(=O)c2ccc3c(=O)n(CCCN4CCCC4=O)c(=S)[nH]c3c2)cc1 do in these assays?
D1 PAM: inactive; DRD3 antagonist: inactive; D1 antagonist: inactive; D1 ag: inactive; D3 ag: inactive

Results for COc1ccccc1N1CCN(c2nc3ccc(C)cc3n3nnnc23)CC1 ?
D1 PAM: inactive; D1 antagonist: -30.1; D1 ag: inactive; D3 ag: inactive

How did CCOc1ccc(NC(=O)c2sc3nc4c(cc3c2N)CN(Cc2ccccc2)CC4)cc1 do in these assays?
D1 PAM: inactive; D1 antagonist: inactive; D1 ag: inactive; D3 ag: inactive

Results for C=CC[C@@H]1Cc2c(Br)ccc(Br)c2[C@@H](CC=C)N1 ?
D1 PAM: inactive; DRD3 antagonist: inactive; D1 antagonist: inactive; D1 ag: inactive; D3 ag: 32.1

What do the screens show for `CCCOc1ccccc1C(=O)N1CCC(c2nc3ccccc3s2)CC1`?
D1 PAM: inactive; D1 antagonist: inactive; D1 ag: inactive; D3 ag: inactive

How did Cc1ccc2oc(=O)c3cc(C(=O)N(Cc4ccccc4)C(C)C)sc3c2c1 do in these assays?
D1 PAM: inactive; D1 antagonist: inactive; D1 ag: inactive; D3 ag: inactive

How did CC(=O)Nc1sc2c(c1C(c1cccc(Cl)c1)N1CCN(CCO)CC1)CCCC2 (configuration not stated) do in these assays?
D1 PAM: inactive; DRD3 antagonist: inconclusive; D1 antagonist: -30; D1 ag: inactive; D3 ag: inactive

How did O=C(NCc1ccccn1)c1ccc(NS(=O)(=O)c2cccc(Cl)c2)cc1 do in these assays?
D1 PAM: inactive; DRD3 antagonist: -61; D1 antagonist: inactive; D1 ag: inactive; D3 ag: inactive

Results for CCOC(=O)c1cn(CC(=O)Nc2ccc(C)cc2)nn1 ?
D1 PAM: inactive; DRD3 antagonist: inactive; D1 antagonist: inactive; D1 ag: inactive; D3 ag: inactive

Results for O=C(c1ccco1)[C@@H]1[C@@H]2C(=O)N(c3ccc(Br)cc3)C(=O)[C@@H]2C2c3ccccc3C=CN21 (some centres not stated) ?
D1 PAM: inactive; DRD3 antagonist: -57; D1 antagonist: inactive; D1 ag: inactive; D3 ag: inactive
